Laboratory results taken from PubChem BioAssay AID1851 (National Center for Advancing Translational Sciences (NCATS), 2009).
Screen size: about 16,000 compounds; about 2,600 (16%) were called active. Not shown: some 20% with an inconclusive outcome. The list is a sample of the results. Unmarked numbers belong to inactive results. The call rests on the fitted dose curve; in most records, active means well fitted curve in the direction sought with a large enough effect; inconclusive means small, poorly fitted or top-dose-only effect, or effect the other way; inactive means no such curve, though single readings can be large or run the other way.

The molecules below were run against Cytochrome P450 2D6 (Homo sapiens) (UniProt P10635) (assay: Cytochrome panel assay with activity outcomes). Settings: recombinant CYP, pro-luciferin dealkylation, luminescence, p450-cyp2d6; series mostly up to 57.1 µM.
On the % scale 0 is the no-effect control and ±100 the full control effect.

Sequence of Cytochrome P450 2D6 (Homo sapiens) (P10635 whole entry, looked up): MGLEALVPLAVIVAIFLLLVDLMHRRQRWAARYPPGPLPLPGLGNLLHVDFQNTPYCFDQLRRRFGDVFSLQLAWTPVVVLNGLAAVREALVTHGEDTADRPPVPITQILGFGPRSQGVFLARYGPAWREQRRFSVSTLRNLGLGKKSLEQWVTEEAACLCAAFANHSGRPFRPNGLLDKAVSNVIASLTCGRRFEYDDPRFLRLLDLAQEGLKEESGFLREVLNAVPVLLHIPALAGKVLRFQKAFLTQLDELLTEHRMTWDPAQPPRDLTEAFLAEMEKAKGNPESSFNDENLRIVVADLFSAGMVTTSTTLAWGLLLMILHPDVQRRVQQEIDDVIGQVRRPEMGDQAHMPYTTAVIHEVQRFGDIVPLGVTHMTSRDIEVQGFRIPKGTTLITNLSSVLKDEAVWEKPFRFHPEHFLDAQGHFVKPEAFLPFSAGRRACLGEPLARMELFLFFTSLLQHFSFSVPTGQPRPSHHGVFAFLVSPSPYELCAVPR

| SMILES | AC50 | activity, negative = inhibition |
| --- | --- | --- |
| Cc1cc2ncn(/N=C/c3ccc([N+](=O)[O-])o3)c2cc1C | inactive | – |
| COc1ccc(C2(CNC(=O)/C=C/c3ccco3)CCCC2)cc1OC | inactive | – |
| COc1ccc(-n2cccc2C=O)cc1OC | inactive | – |
| CCOC(=O)c1c(NC(=S)NC(=O)c2cnn(CC)c2)sc2c1CCC(C)C2 (stereo not drawn) | inactive | – |
| O=C(O)c1cc2c(cc1S(=O)(=O)O)[C@H]1[C@@H]([C@H]3[C@H]2[C@@]2(Cl)C(Cl)=C(Cl)[C@]3(Cl)C2(Cl)Cl)[C@]2(Cl)C(Cl)=C(Cl)[C@@]1(Cl)C2(Cl)Cl | – | -3.51% [at 11.4 µM] |
| COc1ccc(-c2nnc3n2N=C(C)CS3)cc1 | inactive | – |
| O=c1c(-c2cc(F)cc(F)c2)nc2cncnc2n1-c1ccccc1 | inactive | – |
| COCCn1c(=O)c(-c2cccs2)nc2cnc(N3CCN(C)CC3)nc21 | inactive | – |
| N[C@@H](CSC(=O)c1ccccc1)C(=O)O | – | 9.96% [at 11.4 µM] |
| O=C(NC1CCCC1)C1CC(c2ccc(F)cc2)=NO1 (stereo not drawn) | inactive | – |
| CN(C)Cc1ccccc1-c1cncnc1NCc1cccnc1 | 6.31 µM (active) | – |
| CC(=O)C1=NOC(CNC(=O)c2c(-c3ccccc3Cl)noc2C)C1 (stereo not drawn) | inactive | – |
| Cc1ccccc1OC1C(=O)N(Cc2ccc3c(c2)OCO3)C1c1sccc1C (stereo not drawn) | 8.91 µM (active) | – |
| O=C(c1cccc(F)c1)N1CCC2(CCN(Cc3nccs3)CC2)CC1 | inactive | – |
| N=C(N)SCCc1ccc(OCc2ccc([N+](=O)[O-])cc2)cc1 | inactive | – |
| c1ccc(-c2csc(Nc3nc(N4CCOCC4)nc(N4CCOCC4)n3)n2)cc1 | inactive | – |
| CCN1CCN(C(=O)CCc2nc3ccccc3c(=O)[nH]2)CC1 | inactive | – |
| NC(=O)CNC(=O)[C@@H]1CC2(CC(c3ccc(Cl)cc3)=NO2)CN1C(=O)c1ccccc1 (stereo partly drawn) | inactive | – |
| Cc1nc2cnc(Oc3cccc(Cl)c3)nc2n(C2CC2)c1=O | inactive | – |
| CC(C)CN(CC(C)C)S(=O)(=O)N1CCC(C(=O)NCc2ccc(F)cc2)CC1 | inactive | – |
| CC(N)=NCCCC[C@H](N)C(=O)O | inactive | – |
| CC(C)(C)NC[C@@H](O)COc1ccccc1C1CCCC1 | 2.51 µM (active) | – |
| N#C/C(=C\c1ccc(N2CCCC2)c([N+](=O)[O-])c1)c1nc2ccccc2[nH]1 | 0.631 µM (active) | – |
| CCCC[C@H]1C[C@@H]1[C@@H]1N(P(=O)(c2ccccc2)c2ccccc2)[C@](CO)(c2ccccc2)CC12CC2 | 2.51 µM (active) | – |
| COc1cccc(/C=N\NC(=O)c2cc(OCC(F)(F)F)ccc2OCC(F)(F)F)c1 | inactive | – |
| CCC(=O)Nc1cccc(NC(=O)CSc2nnnn2Cc2ccccc2)c1 | inactive | – |
| CC[C@H]1C(=O)OC[C@H]1Cc1cncn1C | inactive | – |
| Cn1cc(-c2nc3cncnc3n(CCN)c2=O)c2ccccc21 | inactive | – |
